Measurements reported in PubChem BioAssay (EPA / NIEHS).
Calls of active or inactive are those of the source. How the source made its calls: active means hit-call score of the fitted dose curve at least 0.9, where 1 is the maximum; inactive means score below 0.9.

Biological target: Hepatocyte nuclear factor 3-beta (Homo sapiens) (UniProt Q9Y261)
Assay: ATG_FoxA2_CIS: Attagene CIS-FACTORIAL HepG2 Assay for human Forkhead box A2 (FOXA2) (AID 2282942)
Details: HepG2 cis-reporter transcription factor activity, 24 h; actives raise or lower the signal
Description: ATG_CIS is a cell-based, multiplexed-readout assay that uses HepG2, a human liver cell line, with measurements taken at 24 hours after chemical dosing in a 24-well plate.ATG_FoxA2_CIS is one of 52 assay component(s) measured or calculated from the ATG_CIS assay. It is designed to make measurements of mRNA induction, a form of inducible reporter, as detected with fluorescence intensity signals by Reverse transcription polymerase chain reaction (RT-PCR) and Capillary electrophoresis technology.Data from the assay component ATG_FoxA2_CIS was analyzed into 1 assay endpoint. This assay endpoint, ATG_FoxA2_CIS, was analyzed with bidirectional fitting relative to DMSO as the negative control and baseline of activity. Using a type of inducible reporter, measures of mRNA for gain or loss-of-signal activity can be used to understand the reporter gene at the transcription factor-level as they relate to the gene FOXA2. Furthermore, this assay endpoint can be referred to as a primary readout, because this assay has produced multiple assay endpoints where this one serves a reporter gene function. To generalize the intended target to other relatable targets, this assay endpoint is annotated to the dna binding intended target family, where the subfamily is forkhead box protein.
Human liver HepG2 cells are transiently transfected with multiple reporter transcription units (MRTUs) in 6-well plates using FuGene 6 reagent (Roche; 3 ml FuGene/1 mg DNA). The MRTU constructs are regulated by a cis-regulating element (promoter). […] A major difference between the CIS and TRANS system is that in CIS activities of endogenous TFs are measured, whereas the TRANS assay evaluates changes in activities of exogenous, chimeric NR-Gal4 proteins. […] At the end of 24 hour incubation, total RNA was isolated using TriZol reagent (Invitrogen). The isolated RNA is then reverse-transcribed using oligo(dT) primer and Mo-MLV reverse transcriptase (Invitrogen) with DNAse I (Ambion) treatment for 30 min. The one-tenth of the produced cDNA was amplified by PCR using Taq DNA polymerase (Invitrogen) and two reporter sequence-specific primers. The PCR products were fluorescently labeled by primer extension with 6-arboxyfluorescein (6-FAM) 5'-labeled reporter sequence-specific primer (2 min at 95 C, 20 s at 68 C and 10 min at 72 C) and these products were digested with 5U of HpaI (New England Biolabs) for 2h at 37 C. The fragments were purified using Qiaquick PCR columns (Qiagen), analyzed on an ABI 3130xL genetic analyzer (Applied Biosystems) with peak positions identified by using a set of X-rhodamine (ROX)-labeled MapMarker1000 molecular weight standards (BioVentures). The raw capillary electrophoresis data was processed using Attagraph software (Attagene).

Chain of Hepatocyte nuclear factor 3-beta (Homo sapiens) (Q9Y261 whole entry, looked up): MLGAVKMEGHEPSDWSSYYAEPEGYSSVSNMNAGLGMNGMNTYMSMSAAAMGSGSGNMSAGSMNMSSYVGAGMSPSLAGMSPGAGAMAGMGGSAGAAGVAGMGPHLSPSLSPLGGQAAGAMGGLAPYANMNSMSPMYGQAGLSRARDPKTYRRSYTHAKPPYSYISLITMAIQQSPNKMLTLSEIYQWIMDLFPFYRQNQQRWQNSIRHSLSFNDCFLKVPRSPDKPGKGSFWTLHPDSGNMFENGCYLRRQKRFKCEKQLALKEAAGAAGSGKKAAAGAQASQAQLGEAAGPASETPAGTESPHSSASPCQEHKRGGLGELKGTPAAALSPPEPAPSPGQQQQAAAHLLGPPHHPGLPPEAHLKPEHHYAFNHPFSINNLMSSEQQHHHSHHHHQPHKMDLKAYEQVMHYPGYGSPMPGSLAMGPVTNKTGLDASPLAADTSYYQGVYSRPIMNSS

SMILES | outcome
Cc1c[nH]c(=O)[nH]c1=O | inactive
COC(=O)c1ccccc1C | inactive
COC(=O)c1ccc(C(=O)OC)c(C(=O)OC)c1 | inactive
CC1CCC(=O)C1=O (stereo not given) | inactive
CC(=O)OC(C)c1ccccc1 (stereo not given) | inactive
C=Cc1ccc(OC(C)=O)cc1 | inactive
C=CC(=O)OCCCCCCCCCC | inactive
CC1CCC(C(C)(C)S)C(=O)C1 (stereo not given) | inactive
CCCC(C)C(=O)OCC (stereo not given) | inactive
C=C[C@@]1(C)CC(=O)[C@]2(O)[C@@]3(C)[C@@H](O)CCC(C)(C)[C@@H]3[C@H](O)[C@H](OC(C)=O)[C@@]2(C)O1 | inactive
CC(C)C(=O)OCCc1ccccc1 | inactive
CC/C=C\C/C=C\C/C=C\CCCCCCCC(=O)OC | inactive
CCC1COC(=O)O1 (stereo not given) | inactive
CC(C)=NNC(N)=S | inactive
CC(C)CC(=O)OCc1ccccc1 | inactive
C=CC(=O)NC(C)(C)C | inactive
Cc1ccc2c(c1)CCCN2 | inactive
C=C(C)C(=O)OCCCCCCCCCCCC | inactive
C=Cc1cccc(C)c1 | inactive
CC1=C(O)C(=O)C(C)O1 (stereo not given) | inactive

SMILES | outcome
CC(C)c1ccc2ncccc2c1 | inactive
CC1(C)CC(O)CC(C)(C)N1[O] | inactive
CC1=CCC(C(C)C)C=C1 (stereo not given) | inactive
COc1ccc(-c2coc3cc(O)cc(O)c3c2=O)cc1 | inactive
O=C(Cl)c1c(Cl)c(Cl)c(C(=O)Cl)c(Cl)c1Cl | inactive
CC(C)c1cccc(C(C)C)c1N | inactive
CCCCCCCCCCCCc1ccc(O)cc1 | inactive
Nc1ncnc2nc[nH]c12 | inactive
CC(C)C(=O)OCCOc1ccccc1 | inactive
CCC[Si](OC)(OC)OC | inactive
C=CCNCC=C | inactive
CCCCCCCO | inactive
c1ccc(-c2nc3ccccc3[nH]2)cc1 | inactive
CCCCOC(=O)C(C)CC (stereo not given) | inactive
O=C1CCCCCCCCCCC1 | inactive
CCCCOCC(C)O (stereo not given) | inactive
CCCCOCCOC(=O)COc1ccc(Cl)cc1Cl | inactive
N#CC1(N)CCCCC1 | inactive
CC(C)CO | inactive
C=C(C)OC(C)=O | inactive
